Test results published in publication PMC4552634, “A New Set of Chemical Starting Points with Plasmodium falciparum Transmission-Blocking Potential for Antimalarial Drug Discovery” (PLoS ONE, 2015).
About 3,200 (25%) of roughly 13,000 compounds showed an effect of 50% or more. This is one part of the list.

test system: P. falciparum stage V gametocytes; parameters: BacTiter-Glo ATP luminescence viability of purified stage V gametocytes in 384-well plates, per cent inhibition versus DMSO; details: 48 h, 5 µM; inhibitor

Row | SMILES | % Inhibition [%]
1 | N#Cc1cccc(/C=C/C(=O)NC2CCC(CCN3CCc4ccc(-c5cnccn5)cc4CC3)CC2)c1 (stereo not drawn) [TCMDC-140238] | -55.93
2 | Oc1ccc(CN2CCC(NCc3cccc4ccccc34)CC2)cc1 [TCMDC-141654] | 18.51
3 | Oc1ccccc1CCNCC1CCc2ccccc2C1 (stereo not drawn) [TCMDC-138024] | -11.67
4 | CN1CCN(CCCCNc2c3ccccc3nc3ccccc23)CC1 [TCMDC-137479] | 105.4
5 | COc1ccc(-c2ccc(NC(=O)c3cccc(Cl)c3)cc2)cc1CN1CCC(O)CC1 [TCMDC-133334] | 46.17
6 | C=CCN(C(=O)c1ccc(Cl)c([N+](=O)[O-])c1)c1nc(-c2ccccc2)cs1 [TCMDC-124436] | 137
7 | Oc1ccc2[nH]c(-c3cccc(F)c3)nc2c1CN1CCC(O)(c2ccccc2)CC1 [TCMDC-136359] | -19.77
8 | O=C(CSc1nccn1C1CCCCC1)Nc1cc(C(F)(F)F)ccc1Cl [TCMDC-124949] | 15.12
9 | Cc1cccc2[nH]c(-c3ccc(-c4ccc(NC(=O)C(C)CN(C)C)cc4)cc3)nc12 (stereo not drawn) [TCMDC-137105] | -73.49
10 | CC(C)[C@H](NC(=O)c1ccc(O)c(-c2ccc(Cl)c(Cl)c2)c1)C(=O)NCCN(C)C [TCMDC-140863] | 10.43
11 | O=C(Nc1nc2cc(S(=O)(=O)NCCc3cccc(F)c3)ccc2n1CCCn1ccnc1)c1ccc(Cl)cc1 [TCMDC-141623] | -29.17
12 | CCc1nc2c(N)nc(N)nc2nc1-c1ccc(OC)cc1 [TCMDC-132107] | 7.623
13 | O=S(=O)(Nc1cccc(CCN2CCC(N3CCCCC3)CC2)c1)c1ccc(-c2ccccc2)cc1 [TCMDC-134071] | 47.75
14 | CC(C)N(Cc1cnc2nc(N)nc(N)c2n1)c1ccc(Cl)c(Cl)c1 [TCMDC-137675] | 8.837
15 | O=C(C1CCCC1)N1CCOC(CCN2CCC(c3ccccc3)CC2)(c2ccc(Cl)c(Cl)c2)C1 (stereo not drawn) [TCMDC-135327] | -12.01
16 | COc1cc(F)c2ncc(F)c(CCN3C[C@H](CNCc4ccc5c(n4)NC(=O)CS5)[C@H](O)C3)c2c1 [TCMDC-136333] | 73.35
17 | FC(F)(F)Oc1cccc(CNc2noc(-c3sccc3Br)n2)c1 [TCMDC-134186] | 1.419
18 | O=C(Nc1ccccc1)c1ccc(-c2cc3ccncc3cc2OC2CCNCC2)s1 [TCMDC-134227] | 77.06
19 | Cc1cc(CNC(c2ccccc2)C2CCC2)cc(C)c1O (stereo not drawn) [TCMDC-134518] | -25.25
20 | Cc1nc(N)nc(N)c1-c1ccc(Cl)c(Cl)c1 [TCMDC-123931] | 6.997
21 | O=C(Nc1cccc(-c2ccc(-c3nc4ccc(F)cc4[nH]3)cc2)c1)Nc1ccc(F)c(F)c1F [TCMDC-133231] | -4.749

Row | SMILES | % Inhibition [%]
22 | CC(=O)Nc1nnc(SCc2c(C)cc(C(C)(C)C)cc2C)s1 [TCMDC-125446] | 0.04812
23 | CC(C)Cn1c(Sc2ccc(C#N)c([N+](=O)[O-])c2)nnc1-c1cccs1 [TCMDC-135575] | 26.53
24 | COc1ccccc1CNC(=O)c1cc(Br)cc(N2CCN(c3ccncc3)CC2)c1 [TCMDC-135151] | 104.3
25 | COc1ccc(-c2csc(NC(=O)CCC(=O)O)n2)cc1OC [TCMDC-124274] | -7.165
26 | Cc1ccc2nc(NC#N)[nH]c2c1 [TCMDC-131394] | 6.156
27 | C=C[C@]1(C)C[C@@H](OC(=O)NC(=O)C2CCN(C(=O)CSc3ccccc3)CC2)[C@]2(C)[C@H](C)CC[C@]3(CCC(=O)[C@H]32)[C@@H](C)[C@@H]1O [TCMDC-139971] | 14.26
28 | O=C(c1cc(C(=O)NC2CCCCC2)c(=O)n(C2CCCCC2)c1)c1cc(F)ccc1O [TCMDC-124525] | 20.48
29 | CCOC(=O)c1ccc(NC(=O)c2ccccc2C(=O)O)cc1 [TCMDC-125804] | 12.67
30 | CC(C)/C(=C(/F)CN1C(=O)C(NC(=O)c2cc3ccccc3[nH]2)C(=O)N(c2ccccc2)c2ccccc21)c1ccccc1 (stereo not drawn) [TCMDC-131897] | 34.22
31 | Cc1[nH]c(C)c(-c2ccc(Oc3ccc(OC(F)(F)F)cc3)cc2)c(=O)c1I [TCMDC-137387] | 20.63
32 | COC(=O)c1ccc(CC(C)NCC(O)c2cccc(I)c2)cc1 (stereo not drawn) [TCMDC-131484] | -10.65
33 | Cc1ccc2cc(NC(=O)CCCCCCCON3C(N)=NC(N)=NC34CCCCC4)ccc2n1 [TCMDC-140377] | 0.7997
34 | Cc1ccc(CNC(=O)c2cnc(N3CCN(c4ccncc4)CC3)c(Cl)c2)cc1 [TCMDC-134626] | 3.173
35 | COc1ccccc1N1CCN(C(C(=O)NCc2ccc(C)cc2)c2ccc(C)cc2)CC1 (stereo not drawn) [TCMDC-135501] | -5.21
36 | COc1cc(C(=O)Nc2cccc(-c3nc4ccccc4[nH]3)c2)cc(OC)c1OC [TCMDC-125848] | -4.164
37 | CN1CCC(N2CCN(Cc3ccc(-c4ccc(-c5nc6ccccc6[nH]5)s4)cc3)CC2)CC1 [TCMDC-133851] | 67.23
38 | NCc1ccc(Nc2nccc(Nc3ccc(-c4ccccc4)cc3)n2)cc1 [TCMDC-136004] | 25.82
39 | Nc1nc(N)c2c(ccc3c2ncn3Cc2ccccc2)n1 [TCMDC-137749] | 33.84
40 | Cc1cccc2nc(-c3cccc(-c4ccc(CNCCCN5CCCC5=O)cc4)c3)[nH]c12.O=C(O)C(F)(F)F [TCMDC-132753] | 7.956
41 | CN1CCC(N2CCN(Cc3cccc(-c4ccc(-c5nc6ccc(F)cc6[nH]5)cc4)c3)CC2)CC1 [TCMDC-133858] | 97.12
42 | CC(C)C(=O)NC(Nc1ccc([N+](=O)[O-])cc1)C(Cl)(Cl)Cl (stereo not drawn) [TCMDC-125799] | 71.39

Row | SMILES | % Inhibition [%]
43 | FC(F)(F)c1ccc2[nH]c(-c3ccc(-c4ccc(CNCC5CCCO5)cc4)s3)nc2c1.O=C(O)C(F)(F)F (stereo not drawn) [TCMDC-133092] | -19.94
44 | O=C(Nc1cccc(-c2csc(-c3nc4ccccc4[nH]3)c2)c1)c1ccncc1 [TCMDC-132402] | 13.78
45 | CCNc1cc(C(=O)N[C@@H](Cc2ccccc2)[C@H](O)CNC(CC)c2cccc(Cl)c2)cc(N2CCCCS2(=O)=O)c1 (stereo partly drawn) [TCMDC-135221] | 3.057
46 | COc1ccc2nc(N=C3NC4(c5ccccc5)NC(=Nc5nc6ccc(OC)cc6[nH]5)NC4(c4ccccc4)N3)[nH]c2c1 (stereo not drawn) [TCMDC-139632] | -5.623
47 | CCCCCCCCCn1c(NCc2cc(Cl)ccc2O)nc2ccccc21 [TCMDC-123817] | -10.34
48 | O=C(NCC1CCC(CNCCc2ccccc2)CC1)Nc1ccc(Cl)c(Cl)c1 (stereo not drawn) [TCMDC-140704] | -8.295
49 | CC(C)(Oc1c(C2CCN(CCCCNC(=O)c3ccc(-c4ccc(C#N)cc4)cc3)CC2)ccc2c1CCCC2)C(N)=O [TCMDC-134828] | 39.17
50 | Cn1nccc1C(=O)NCCNCc1ccc(-c2cccc(-c3nc4ccccc4[nH]3)c2)cc1.O=C(O)C(F)(F)F [TCMDC-132562] | -0.1444
51 | FC(F)(F)c1cccc(CCNc2nccc(NCc3ccccc3Cl)n2)c1 [TCMDC-135109] | 78.4
52 | CCCCCCCc1c(C)[nH]c2ccc(F)cc2c1=O [TCMDC-137269] | 73.68
53 | CCOC(=O)CNC(=O)N1CCN(C(=O)NCC(=O)OCC)CC1 [TCMDC-138998] | -3.887
54 | C=CCOC1OC(COC(c2ccccc2)(c2ccccc2)c2ccccc2)C(OC(C)=O)C(OC(C)=O)C1NC(C)=O (stereo not drawn) [TCMDC-131992] | 13.79
55 | NS(=O)(=O)c1cccc(Br)c1 [TCMDC-123819] | -1.825
56 | COc1ccc(C(=O)C2CCN(CCCCNC(=O)c3ccc(NC(=O)c4ccc(Cl)cc4)cc3)CC2)c(OC)c1 [TCMDC-138625] | -32.94
57 | NCCCCNc1cc(-c2ccnc(Nc3cccc(Cl)c3)n2)ccn1 [TCMDC-134683] | 70.36
58 | O=C(Nc1cccc(OC2CCN(Cc3ccccc3)CC2)c1)c1ccc([N+](=O)[O-])cc1 [TCMDC-139543] | 0.689
59 | O=C(C=Cc1ccc(Cl)c(Cl)c1)NCCCCCN1CCC(CCCNC(=O)c2ccc3c(c2)OCO3)CC1 [TCMDC-139574] | 21.18
60 | Cc1nc2nc(N)nc(N)c2c(C)c1Cc1ccc(N)cc1 [TCMDC-137633] | -5.029
61 | Clc1cccc(Cl)c1CCNCC1CCN(CC2CCCCC2)CC1 [TCMDC-141346] | -12.07
62 | CCN(CC)Cc1ccc(OC)c(-c2cc3c(-c4ccc(C(=O)O)c(C(C)C)c4)ccnc3[nH]2)c1 [TCMDC-135051] | 59.03
63 | CC[C@H]1CN2CC[C@@H]1C[C@H]2[C@H](O)c1cc(N2CCSCC2)nc2ccc(OC)cc12 [TCMDC-141424] | 79.98
